# Bioassay records from PubChem.
# In the library only some 10% were active in any assay of this set; here they are far more common.
# JMJD2A Tudor inh – inhibitors of human JMJD2A Tudor domain | AlphaScreen JMJD2A-Tudor / H3K4me3 peptide binding | Potency, µM (highest dose often 114 µM), for inactives: at the top dose activity change, negative = inhibition, hits mostly inhibitors | actives 4.4% (n = 390,000) | AID 504339; also: % is scaled to controls: 0 for no effect and ±100 for the full control effect; nearly all actives have a fitted effect of over 50% in size
# BAZ2B inh – blocks human BAZ2B | Q9UIF8 | AlphaScreen BAZ2B-H3K14Ac peptide displacement | Potency, µM (doses to about 114 µM), for inactives: at the highest dose activity change, negative = inhibition, usual class: inhibitors | actives 4.4% (n = 360,000) | AID 504333; also: % is scaled to controls: 0 for no effect and ±100 for the full control effect; nearly all actives have a fitted effect of over 60% in size
#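 BAZ2B (50 nM) with biotin-H3(5-23)K14Ac peptide (50 nM) in PBS pH 7.4, 0.01% Tween-20, preformed 30 min, then compound 30 min at room temperature; top concentration 110uM. AlphaScreen streptavidin donor/nickel chelate acceptor beads (10 ug/mL final), 20 min dark, signal read.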
# GLS inhibitor – inhibitors of human glutaminase (GLS). actives 0.21% (n = 410,000). AID 624170. Potency, µM (highest dose often 45.5 µM), without a hit: at the top dose activity change, negative = inhibition, actives largely listed as inhibitors. GLS enzymatic activity, qHTS titration; also: % is scaled to controls: 0 for no effect and ±100 for the full control effect
#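 Enzyme dispensed in phosphate buffer (45 mM, pH 8.2, 0.02% Tween-20), compounds pinned in, then 1 mM L-glutamine solution and the glutamate oxidase–HRP–Amplex Red mix added; fluorescence read immediately and again after 30 min at room temperature.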
# HP1b binding inh – inhibitors of HP1-beta chromodomain binding to methylated histone tails | P83916 | AlphaScreen HP1-beta / biotin-H3K9me3 peptide binding | Potency, µM (top dose mostly 114 µM), for the others: at the top dose activity change, negative = inhibition, usual class: inhibitors | actives 0.56% (n = 390,000) | AID 540317; also: nearly all actives have a fitted effect of over 70% in size
# Target sequence (P83916 whole entry, looked up): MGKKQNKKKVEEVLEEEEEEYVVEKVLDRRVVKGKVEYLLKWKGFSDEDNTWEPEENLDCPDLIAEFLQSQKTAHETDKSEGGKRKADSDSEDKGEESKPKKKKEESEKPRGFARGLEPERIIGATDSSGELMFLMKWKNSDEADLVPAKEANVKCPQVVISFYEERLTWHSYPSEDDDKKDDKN
#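 AlphaScreen: HP1-beta (50 nM) preformed 30 min with biotin-H3(1-18)K9me3 peptide (50 nM) in PBS pH 7.4, 0.01% Tween-20. Compound added for 30 min at RT, then streptavidin donor/nickel chelate acceptor beads (10 ug/mL) for 30 min.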
# G9a inh – blocks human histone lysine methyltransferase G9a | Q96KQ7 | G9a H3K9 monomethylation, AlphaScreen, 2 h | Potency, µM (top dose mostly 102 µM), inactives show at the highest dose activity, negative = inhibition, most hits filed as inhibitors | actives 8.8% (n = 350,000) | AID 504332; also: % is scaled to controls: 0 for no effect and ±100 for the full control effect; nearly all actives have a fitted effect of over 75% in size
# Target sequence (Q96KQ7 913-1193 limits assumed): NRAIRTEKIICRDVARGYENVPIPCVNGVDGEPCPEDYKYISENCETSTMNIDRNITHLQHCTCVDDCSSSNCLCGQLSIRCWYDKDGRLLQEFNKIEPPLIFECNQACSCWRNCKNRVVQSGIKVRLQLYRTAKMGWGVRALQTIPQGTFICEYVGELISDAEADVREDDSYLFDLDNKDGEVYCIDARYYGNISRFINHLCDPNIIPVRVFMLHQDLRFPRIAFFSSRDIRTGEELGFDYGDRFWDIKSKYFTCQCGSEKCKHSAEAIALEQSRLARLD
#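 Chemiluminescent proximity detection of H3K9 monomethylation, read after 10 min bead incubation in the dark. Reaction: 20 nM G9a, 500 nM biotin-H3K9 peptide, 20 uM SAM cofactor, 2 h, room temperature, following 15 min enzyme-compound preincubation.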
# An asterisk follows results filed as active; ? = inconclusive; nt = no result given; [ ] = dose if it differs, or a comment. Calls follow the shape of the dose curve; as a rule, active = well fitted curve in the direction sought with a large enough effect; inconclusive = small, poorly fitted or top-dose-only effect, or another doubt; inactive = no such curve, though single readings can be large; an effect the other way counts as inactive or inconclusive. Potency is read from the fitted curve at half-maximal effect.
SMILES,JMJD2A Tudor inh,BAZ2B inh,GLS inhibitor,HP1b binding inh,G9a inh
COc1ccc(N/N=C(/C)c2cnnc(-c3ccccc3)n2)cc1,79µM*,-38%,8%,-13%,1.4µM*
OCCNc1nc(-c2cccnc2)nc2ccccc12,-5%,-19%,-5%,25%,7%
COc1ccccc1CNC(=O)COC(=O)c1cccc(S(=O)(=O)N2CCOCC2)c1,-3%,-1%,-5%,13%,13µM*
O=C(NC(=S)N1CCCCCC1)C1CC1,-24%,0%,10%,6%,28µM*
CCn1c(CSc2nccn2C)nc2cc(C(=O)O)ccc21,32µM*,50µM*,-14%,20%,-38%[12.7 µM]
O=C(N/N=C/c1c(Cl)cccc1Cl)c1cccc(F)c1,-9%,8%,1%,9%,25%
CCN(C(=O)COC(=O)C(C)(C)Oc1ccc(Cl)cc1)c1c(N)n(Cc2ccccc2)c(=O)[nH]c1=O,-5%,nt,-6%,38%,nt
C/C(NCCc1ccc(O)cc1)=C1/CCOC1=O,nt,nt,20%,nt,nt
CSCCC(NC(=O)c1ccccc1Cl)C(=O)NCC1COc2ccccc2O1 (configuration not stated),-24%,-34%,-1%,6%,-34%
Cc1c(CN2CCN(CC(C)(C)C)C(CCO)C2)[nH]c2ccccc12 (configuration not stated),-13%,-33%,14%,-3%,71µM*
Cc1ccc(NS(=O)(=O)c2cccc3nsnc23)cc1,-26%,4%,4%,16%,?
CC1(C)CC(NNCCC#N)=CC(=[N+]2CCCC2)C1,-14%[11.4 µM],-27%,-3%,-5%,40µM*
Cn1c(SCC(=O)NC(c2ccccc2)c2ccccc2)nnc1-c1cccs1,50µM*,-5%,-8%,-11%,-35%[12.7 µM]
O=S(=O)(c1ccccc1)c1nc(-c2ccccc2)oc1N1CCCC1,79µM*,-4%,-10%,6%,5%
Cc1ccc(-c2nn[nH]n2)cc1Cl,-5%,89µM*,-6%,25%,50µM*
COc1ccc(C=CC(=O)c2ccc([N+](=O)[O-])cc2)cc1,-17%,nt,-11%,-12%,nt
CCOc1ccc(NC(=O)CN(C)C(=O)c2cc(-c3ccc(OC)cc3)nc3ccccc23)cc1OCC,-32%,-33%,-1%,19%,50µM*
O=c1c2ccccc2cnn1Cc1ccc(Cl)c(Cl)c1,52%,66%,-9%,61%,20%
O=C(NC1CCCCCC1)c1cc(-c2ccccn2)nc2ccccc12,-12%,-13%,8%,19%,-12%
CN(C)c1ccc([C@@H]2[C@@H]([N+](=O)[O-])[C@H]3C=Cc4ccccc4N3[C@H]2C(=O)c2ccc(Cl)cc2)cc1,45µM*,32µM*,-2%,?,7.9µM*
COc1ccc(NC(=S)N2CCCN(Cc3cccc(Cl)c3)C2)cc1,?,?,17%,4%,12%[59 µM]
CNC(=O)COC(=O)CNC(=O)c1cc(Cl)cc([N+](=O)[O-])c1,-6%,nt,5%,22%,2%
CCC1(c2ccccc2)NC(=O)N(CC(=O)Nc2cc(Cl)ccc2N2CCOCC2)C1=O (configuration not stated),-24%,-22%,3%,17%,35µM*
C=CCOC(=O)C1=C(C)NC(SCC(=O)OCC)=C(C#N)C1c1ccc(O)c(OC)c1 (configuration not stated),-15%,6%,8%,29%,32µM*
CN(C)c1ccc(/C=C/C(=O)c2ccc3c(c2)OCCO3)cc1[N+](=O)[O-],-6%,?,0%,13%,?
CCOc1cc(C(c2c(C)[nH][nH]c2=O)c2c(C)[nH][nH]c2=O)ccc1OC(=O)c1cccc([N+](=O)[O-])c1,?,-36%,56%,-14%,3.5µM*
O=C1/C(=C/c2cccs2)SC(=S)N1c1cccc(O)c1,16µM*,?,14%,-31%,?
